Experiment [1] in a line: qHTS profiling of the MIPE4 collection as inhibitors of Plasmodium falciparum (3D7) proliferation (AID 743344).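 Further: scaled between DMSO vehicle wells and 0.29 µM artemisinin as full inhibition.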 Conditions: P. falciparum 3D7 in erythrocytes, SYBR Green DNA fluorescence, 72 h; at 28.5 µM unless noted. The gist of the method:
(§1)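 Erythrocytes infected with P. falciparum (0.3% parasitemia, 2.5% hematocrit) incubated with compounds 72 h at 37 C, 5% CO2. Lysis with saponin/Triton buffer containing SYBR Green I, overnight at room temperature in the dark; DNA fluorescence (485/535 nm) normalised to 0.29 uM artemisinin and DMSO.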

Experiment [2] can be described thus: qHTS profiling of the MIPE4 collection as inhibitors of Plasmodium falciparum (DD2) proliferation (AID 743345). Conditions: P. falciparum Dd2 in erythrocytes, SYBR Green DNA, 72 h; at 28.5 µM unless noted. The gist of the method:
as §1

Experiment [3] can be described thus: qHTS profiling of the MIPE4 collection as inhibitors of Plasmodium falciparum (DD2) proliferation (Rep 2) (AID 743346). The following applies: P. falciparum Dd2 in erythrocytes, SYBR Green DNA, 72 h; at 28.5 µM unless noted. The gist of the method: as §1
The nature of experiment [4]: qHTS profiling of the MIPE4 collection as inhibitors of Plasmodium falciparum (HB3) proliferation (AID 743347).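 Further: plate controls were DMSO vehicle wells for no effect and artemisinin wells for full effect.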 The following applies: P. falciparum HB3 in erythrocytes, SYBR Green DNA, 72 h; at 28.5 µM unless noted. The gist of the method:
as §1

Experiment [5] can be described thus: High-throughput drug toxicity screening in the BPDCN cell line Gen2.2 (AID 1224824).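 Further: cells exposed to compounds for 48 h before reading.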 Conditions: Gen2.2 BPDCN cells; at 45.8 µM (top of the series) unless noted. The gist of the method:
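Gen2.2 cells (500/well) in phenol red-free RPMI with 10% FBS were exposed to compounds for 48 h at 37 °C, 5% CO2. Viability was read by CellTiter-Glo luminescence and normalized to DMSO (100%) and 9.2 uM bortezomib (0%).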

Experiment [6] in a line: High-throughput drug toxicity screening in the BPDCN cell line Cal-1 (AID 1224825). Conditions: Cal-1 BPDCN cell viability, qHTS; at 45.8 µM (top of the series) unless noted. The gist of the method:
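Exponentially growing Cal-1 cells, 500 per well in phenol red-free RPMI with 10% FBS, were exposed to compounds for 48 h at 37 °C, 5% CO2. Viability was read by CellTiter-Glo luminescence and normalised to DMSO (100%) and 9.2 uM bortezomib (0%).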

Experiment [7] can be described thus: qHTS Screen of the MIPE 4.0 Collection Against Ewings Sarcoma (RDES) (AID 1259252; active means well fitted curve in the direction sought with a large enough effect; an effect the other way counts as inactive or inconclusive; further: nearly all actives have a fitted effect of over 35% in size; further: potency means the concentration at half of the fitted maximal effect). The gist of the method: (§2)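 Here, cells in 5% FBS RPMI were exposed for two days (48 h) to compound dilutions added four hours after plating. ATP-based CellTiter-Glo luminescence measured viability, normalized to vehicle and no-cell blanks.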
Experiment [8] can be described thus: qHTS assay for measurement of the activity of small molecule inhibitors on Zika virus induced Caspase-3 activity in human astrocytoma cells (AID 1224859; active means well fitted curve in the direction sought with a large enough effect; an effect the other way counts as inactive or inconclusive;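 further: plate controls were ZIKV-infected untreated cells for no effect and uninfected cells for full effect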). Summed up: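 Compound added 1 h pre-infection; ZIKV 2 FFU/cell on SNB-19 cells, 6 h, 37 C/5% CO2. Caspase-Glo 3/7 luminescence; values as % inhibition of ZIKV-induced caspase activity.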
The nature of experiment [9]: qHTS Screen of the MIPE 4.0 Collection Against Ewings Sarcoma (TC32) (AID 1259256; active means well fitted curve in the direction sought with a large enough effect; an effect the other way counts as inactive or inconclusive; further: nearly all actives have a fitted effect of over 45% in size; further: potency means the concentration at half of the fitted maximal effect). The gist of the method: as §2
Experiment [10] can be described thus: qHTS profiling for inhibitors of Plasmodium falciparum (HB3) proliferation (AID 743324; active means well fitted curve in the direction sought with a large enough effect; an effect the other way counts as inactive or inconclusive;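 further: 100% = DMSO vehicle wells and 0% = artemisinin-treated control wells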). The following applies: Plasmodium falciparum HB3 blood-stage proliferation; at 28.7 µM (top of the series) unless noted. Summed up:
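P. falciparum HB3 grown in erythrocytes (0.3% parasitemia, 2.5% hematocrit final) with compound for 72 h at 37 C, 5% CO2. Parasite DNA detected by SYBR Green after saponin/triton lysis overnight; normalized to 0.29 uM artemisinin and DMSO.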

A short description of experiment [11]: qHTS Screen of the MIPE 4.0 Collection Against Ewings Sarcoma (TC71) (AID 1259253; active means well fitted curve in the direction sought with a large enough effect; an effect the other way counts as inactive or inconclusive; further: nearly all actives have a fitted effect of over 40% in size; further: potency means the concentration at half of the fitted maximal effect). The gist of the method: as §2
A short description of experiment [12]: Identifying Small Molecule Inhibitors of Pancreatic Cancer Stem Cells (Panc1, Adherent) (AID 1259362; active means well fitted curve in the direction sought with a large enough effect; an effect the other way counts as inactive or inconclusive; further: potency means the concentration at half of the fitted maximal effect;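 on viability, % of control: compound exposure lasted 48 h before the viability read; plate controls were DMSO-treated cells for no effect and cell-free media wells for full effect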). Conditions: Potency: viability. The gist of the method:
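Pre-formed 14-day tumor spheroids or adherent cells dosed and incubated 48 h, 37C, 5% CO2. Viability assessed by CellTiter-Glo.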

Experiment [13] is described as follows: qHTS Screen of the MIPE 4.0 Collection Against Ewings Sarcoma (EW8) (AID 1259255; active means well fitted curve in the direction sought with a large enough effect; an effect the other way counts as inactive or inconclusive; further: potency means the concentration at half of the fitted maximal effect; nearly all actives have a fitted effect of over 35% in size). The gist of the method:
as §2

The nature of experiment [14]: qHTS assay for measurement of the activity of small molecule inhibitors on Zika virus induced Caspase-3 activity in human iPSC derived neural progenitor cells (hNPCs) (AID 1224857; active means well fitted curve in the direction sought with a large enough effect; an effect the other way counts as inactive or inconclusive; further: % of control where 0% means no effect; nearly all actives have a fitted effect of over 65% in size). The gist of the method:
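Values are percent inhibition of virus-induced caspase-3/7 signal, scaled between uninfected cells and ZIKV-infected cells. Infection used 2 FFU/cell for 6 h after 1 h compound exposure.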

Experiment [15] can be described thus: Identifying Small Molecule Inhibitors of Pancreatic Cancer Stem Cells (A2780, Spheroid) (AID 1259357; active means well fitted curve in the direction sought with a large enough effect; an effect the other way counts as inactive or inconclusive;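 further: spheroids pre-formed over 14 days in stem cell medium on hydrogel; compound exposure lasted 48 h before the ATP luminescence read; 100% = DMSO treated cells and 0% = wells without cells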). Conditions: Potency: A2780 spheroid viability. Summed up:
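After a 4 h attachment period, compounds were pinned into wells and cultures held 48 h under standard incubator conditions. Viability was then measured as CellTiter-Glo luminescence following 10 min at room temperature.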

Data on nine molecules can be found in PubChem BioAssay (NCATS).

Results filed as inconclusive are left out. Active and inactive are the calls of the source. Unless noted, how the calls were made is not given here.

Molecule `COc1ccc2c(c1)c(C1=C(c3c[nH]c4ccccc34)C(=O)NC1=O)cn2CCCN(C)C` registered a parasite growth, % of DMSO control in [1] of 5.52%. For the same molecule, the parasite growth remaining, % of DMSO control (lower = more inhibition) in [2] was 8.71%. In [3], the parasite growth, % of control (lower = inhibition) amounted to 12.5%. For the same molecule, the growth, % of control in experiment [4] amounted to 5.22%. In addition, the cell viability, % of control (lower = more cytotoxic) in [5] came to 8.51%. The viability (% of control) in experiment [6] is 8.47%. Also, in experiment [7], the Potency is 0.0083 µM (active).

As for `Cc1ccc(S(=O)(=O)OCC(=O)Nc2ccc(C(=O)O)c(O)c2)cc1`, the parasite growth, % of DMSO control in experiment [1] amounted to 61.2%. The parasite growth remaining, % of DMSO control (lower = more inhibition) in experiment [2] came out at 85.7%. In addition, the parasite growth, % of control (lower = inhibition) in experiment [3] is 124%. The growth, % of control in [4] was 75.5%. Besides, the cell viability, % of control (lower = more cytotoxic) in [5] stood at 96.8%. In addition, the viability (% of control) in experiment [6] amounted to 25.4%. Also, the Potency result in experiment [8] is “inactive”. In addition, the Potency in experiment [7] and in experiment [9] was 11.8 µM (active) each time.

`CCOc1ccccc1N=Nc1c(C)[nH]n(-c2nc(-c3ccccc3)cs2)c1=O`: in experiment [1], the parasite growth, % of DMSO control was determined as 92.5%. Further, the parasite growth remaining, % of DMSO control (lower = more inhibition) in experiment [2] stood at 102%. Moreover, the parasite growth, % of control (lower = inhibition) in experiment [3] amounted to 82.1%. This molecule also returned a growth, % of control in experiment [4] of 87.1%. For the same molecule, the cell viability, % of control (lower = more cytotoxic) in experiment [5] is 97.4%. Besides, the viability (% of control) in experiment [6] was 63.6%. Further, the results for the Potency in experiment [7] and in experiment [9] were 16.6 µM (active) and 11.8 µM (active), respectively.

With `COc1ccc(CCN(C)CCCOc2ccc(S(=O)(=O)c3[nH]c4ccccc4c3C(C)C)cc2)cc1OC`, the remaining proliferation (% of control), lower = more inhibition in experiment [10] is -1.05%. In [1], this molecule registered a parasite growth, % of DMSO control of 31.8%. Also, in experiment [2], the parasite growth remaining, % of DMSO control (lower = more inhibition) is 26.3%. Besides, the parasite growth, % of control (lower = inhibition) in experiment [3] was 16.3%. In experiment [4], this molecule returned a growth, % of control of 42.9%. Further, in experiment [5], the cell viability, % of control (lower = more cytotoxic) worked out at 14.1%. The viability (% of control) in [6] came out at 9.08%. In addition, the Potency entry in experiment [8], in experiment [7] and in experiment [11] was “inactive” each time. Besides, in experiment [12], the Potency was 26.4 µM (active).

Turning to `CN1[C@H]2CC[C@H]1CC(OC(=O)c1c[nH]c3ccccc13)C2` (stereo not given in full), the parasite growth, % of DMSO control in experiment [1] worked out at 53%. The parasite growth remaining, % of DMSO control (lower = more inhibition) in experiment [2] was determined as 26.8%. Also, in [3], the parasite growth, % of control (lower = inhibition) was determined as 19.2%. The molecule further came in with a growth, % of control in experiment [4] of 22%. Further, the cell viability, % of control (lower = more cytotoxic) in [5] worked out at 99%. Also, the viability (% of control) in experiment [6] is 111%. For the same molecule, the Potency result in experiment [8] is “inactive”. Also, the results for the Potency in [11] and in experiment [9] were 18.7 µM (active) and 3.32 µM (active), respectively.

In experiment [1], `CO[C@H]1/C=C\O[C@@]2(C)Oc3c(C)c(O)c4c(O)c(c(C=NN5CCN(C6CCCC6)CC5)c(O)c4c3C2=O)NC(=O)C(C)=CC=C[C@H](C)[C@H](O)[C@@H](C)[C@@H](O)[C@@H](C)[C@H](OC(C)=O)[C@H]1C` yielded a parasite growth, % of DMSO control of 4.38%. Further, the parasite growth remaining, % of DMSO control (lower = more inhibition) in [2] was determined as 6.13%. Also, in experiment [3], the parasite growth, % of control (lower = inhibition) was 8.54%. Besides, in experiment [4], the growth, % of control was determined as 2.45%. In experiment [5], this molecule displayed a cell viability, % of control (lower = more cytotoxic) of 1.16%. For the same molecule, the viability (% of control) in [6] is 0.727%. For the same molecule, the Potency result in experiment [8] and in [9] was “inactive” each time. Also, the Potency in [7] is 0.0418 µM (active).

The molecule `COc1cc(N2CCN(C)CC2)ccc1Nc1nc(N)c(C(=O)c2c(Cl)cccc2Cl)s1` gave a parasite growth, % of DMSO control in [1] of 20.2%. Besides, in [2], the parasite growth remaining, % of DMSO control (lower = more inhibition) was found to be 8.77%. Besides, in experiment [3], the parasite growth, % of control (lower = inhibition) was determined as 14.6%. Besides, the growth, % of control in [4] came out at 21.1%. Moreover, the cell viability, % of control (lower = more cytotoxic) in experiment [5] turned out to be 72.5%. In addition, in experiment [6], the viability (% of control) amounted to 49.7%. Moreover, the Potency result in [8] was “inactive”. Moreover, the Potency in experiment [7] is 13.2 µM (active); in experiment [13], 16.6 µM (active); in [9], 10.5 µM (active).

`CCCCCCCCCCCCCC(=O)N[C@H](CO)[C@H](O)c1ccc([N+](=O)[O-])cc1`: the remaining proliferation (% of control), lower = more inhibition in experiment [10] is 73.2%. In [1], this molecule returned a parasite growth, % of DMSO control of 55.9%. In addition, the parasite growth remaining, % of DMSO control (lower = more inhibition) in experiment [2] was determined as 85.8%. For the same molecule, the parasite growth, % of control (lower = inhibition) in experiment [3] stood at 33%. Besides, the cell viability, % of control (lower = more cytotoxic) in [5] is 1.84%. The Potency entry in experiment [14], in experiment [8], in [7], in experiment [15] and in experiment [12] was “inactive” in each case.

On to `Fc1ccc(CNc2ncnc3ccc(F)cc23)cc1`, for which the parasite growth remaining, % of DMSO control (lower = more inhibition) in [2] was 90.6%. Also, the parasite growth, % of control (lower = inhibition) in [3] was 117%. Also, in [4], the growth, % of control is 630%. In addition, the cell viability, % of control (lower = more cytotoxic) in experiment [5] stood at 91.2%. In addition, the Potency entry in experiment [14] and in [8] was “inactive” throughout. Moreover, the Potency in experiment [7] was 13.2 µM (active).
